Consider 21 compounds from PubChem BioAssay (NCI).

Assay [1] is described as follows: NCI Yeast Anticancer Drug Screen. Data for the rad50 strain (AID 155).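 Also: 0% = growth of vehicle-only cultures of the same strain.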 The settings on record: S. cerevisiae rad50 strain growth inhibition; at 50.0 µM; active compounds read high. An outline of the steps: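 Readout: growth inhibition relative to vehicle-treated cultures. Compound exposure was carried out in a genetically defined yeast strain deficient in DNA damage repair.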

Assay [2] in a line: NCI Yeast Anticancer Drug Screen. Data for the mec2-1 strain (AID 157). To be noted: S. cerevisiae mec2-1 strain, at 50.0 µM, active compounds read high. The method, boiled down: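 Using mec2-1 yeast: add compound, measure growth, express inhibition versus vehicle-treated cultures.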
Assay [3] in a line: NCI Yeast Anticancer Drug Screen. Data for the sgs1 mgt1 strain (AID 161).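 Also: 0% = growth of cultures given vehicle only.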 The settings on record: S. cerevisiae sgs1 mgt1 strain, at 50.0 µM, active compounds read high. An outline of the steps:
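Percent growth inhibition was derived by comparing compound-exposed mutant yeast with vehicle-exposed cultures. The strain carries alterations in DNA damage repair.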

Assay [4] can be described thus: NCI Yeast Anticancer Drug Screen. Data for the cln2 rad14 strain (AID 165).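 Also: 0% = growth equal to vehicle treated cultures.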 To be noted: S. cerevisiae cln2 rad14 strain, at 50.0 µM, active compounds read high. An outline of the steps:
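Yeast strain cln2 rad14, bearing defects in cell cycle control and DNA repair, serves as the test system; values reflect growth inhibition compared with vehicle.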

Assay [5] is described as follows: NCI Yeast Anticancer Drug Screen. Data for the bub3 strain (AID 167). The settings on record: S. cerevisiae bub3 mutant strain, at 50.0 µM, active compounds read high. An outline of the steps: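 Readout: yeast growth inhibition, expressed relative to vehicle-only wells. The test organism is a mutant strain from a panel with lesions in DNA repair or checkpoint genes.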

Assay [6] can be described thus: NCI Yeast Anticancer Drug Screen. Data for the mlh1 rad18 strain (AID 175). To be noted: S. cerevisiae mlh1 rad18 strain growth inhibition; at 50.0 µM; active compounds read high. An outline of the steps:
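Steps: expose repair-defective yeast to compound; measure growth; express inhibition against vehicle-treated controls.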

Each structure is given as a SMILES string. This is part of a sample that, as a whole, favours compounds with a hit. Of some 79,000 tested, about 15% had one in any assay. Unmarked numbers belong to inactive results. Calls of active or inactive are those of the source. Rule as the data show it: active = growth inhibition above about 70%; inactive = the rest.

`Cc1cc(C)c(S(N)(=O)=O)c(C)c1`: the growth inhibition is -1.2% in assay [1]; -16.6% in assay [2]; -28.2% in assay [3]; -5.4% in assay [4]; -15.1% in assay [5]; -0.8% in assay [6].

As to `O=C(O)c1ccc[n+](Cc2ccccc2)c1`, the growth inhibition was 4.9% in assay [1]; 12.6% in assay [2]; -5.15% in assay [3]; -8.2% in assay [4]; -5.95% in assay [5]; 2.15% in assay [6].

As for `O=C(O)CCNc1ncnc2nc[nH]c12`, the growth inhibition in assay [1] was -65.5%; in assay [2], -13.2%; in assay [3], -33.5%; in assay [4] it was -34.6%; in assay [5], 24.4%; in assay [6] it was -19.9%.

Turning to `O=C(c1cccc(C(=O)N2CCCC2)n1)N1CCCC1`, the growth inhibition in assay [1] is -11.4%; in assay [2], -13.2%; in assay [3] it was -1.7%; in assay [4], -25.6%; in assay [5], -15.5%; in assay [6], -18.8%.

Consider `CC1CCC(C(C)C)C(OC(=O)c2ccccc2O)C1` (stereo unspecified), for which the growth inhibition in assay [1] is 16.1%; in assay [2], 6.9%; in assay [3] it was -11.3%; in assay [4], 33.5%; in assay [5], 12%; in assay [6], 35.5%.

As to `CN1C(=O)C(O)(CC(=O)c2ccccc2)c2ccccc21` (stereo unspecified), the growth inhibition in assay [1] is 0.15%; in assay [2], 17.7%; in assay [3], 3.3%; in assay [4] it was -23.9%; in assay [5], 23.4%; in assay [6], -5.65%.

For the compound `O=C1O/C(=C(\Br)c2ccccc2)c2ccccc21`, the growth inhibition in assay [1] was 52.9%; in assay [2], -1.4%; in assay [3] it was 55.2%; in assay [4], 4.2%; in assay [5] it was 29.1%; in assay [6] it was 31.6%.

As for `O=C1OC(=O)C2C1C1C=CC2C1(c1ccccc1)c1ccccc1` (stereo unspecified), the growth inhibition in assay [1] was 9.05%; in assay [2] it was 4.25%; in assay [3], 8.95%; in assay [4] it was -5.65%; in assay [5], 25.5%; in assay [6], 7%.

On to `N#CC(C(N)=O)C(CC(=O)c1ccccc1)c1ccccc1` (stereo unspecified), for which the growth inhibition is -7.65% in assay [1]; -3.1% in assay [2]; 13.3% in assay [3]; 15.9% in assay [4]; 19.2% in assay [5]; -2.05% in assay [6].

`CC1CN(Cc2ccccc2)CCC1N1CCCC1` (stereo unspecified): the growth inhibition in assay [1] was 24.8%; in assay [2] it was 11.8%; in assay [3], 27.6%; in assay [4], 29.4%; in assay [5], 23.2%; in assay [6] it was 21.4%.

Turning to `CCOC(=O)/C=C(/C)C#N`, the growth inhibition in assay [1] was -9.65%; in assay [2] it was -3.7%; in assay [3], -11.8%; in assay [4], 7.4%; in assay [5] it was 9.55%; in assay [6] it was 2.9%.

For `Cn1nc(-c2ccccc2)c(-c2ccccc2)c(C#N)c1=O`, the growth inhibition is 0.05% in assay [1]; -3.55% in assay [2]; 0.4% in assay [3]; -22.6% in assay [4]; -1.8% in assay [5]; 0.8% in assay [6].

In the case of `CC1=NN2C(=O)C(c3ccccc3)SC2=NC(C)(C)C1` (stereo unspecified), the growth inhibition in assay [1] is 13.1%; in assay [2] it was -18.9%; in assay [3] it was 4.05%; in assay [4], 26.6%; in assay [5] it was -9.15%; in assay [6], -7.25%.

As to `CC(=O)OC1CC(O)C23COC(O)C1(C)C2CC(O)C1(C)C3C(=O)C(O)C2(C)C(c3ccoc3)CC3OC321` (stereo unspecified), the growth inhibition in assay [1] is -9.9%; in assay [2], 2.75%; in assay [3], -11.3%; in assay [4] it was 0.2%; in assay [5], -2.2%; in assay [6], -37.7%.

For the compound `CC(=O)OCC1OC(OC(C)=O)C(NC(=O)C(C)NC(=O)OCc2ccccc2)C(OC(C)=O)C1OC(C)=O` (stereo unspecified), the growth inhibition in assay [1] was 37.1%; in assay [2] it was 6.9%; in assay [3], 16.2%; in assay [4] it was 11.6%; in assay [5] it was -1.05%; in assay [6], 14.6%.

For the compound `COc1cc(O)c2c(c1)C(=O)C1=C(C2=O)C(O)C[C@@](C)(O)C1` (stereo partly specified), the growth inhibition was 89.2% (active) in assay [1]; 90.2% (active) in assay [2]; 92% (active) in assay [3]; 75.5% (active) in assay [4]; 91.2% (active) in assay [5]; 90% (active) in assay [6].

As to `Cc1ccccc1/C1=C/CCCCCC1`, the growth inhibition in assay [1] was -8.1%; in assay [2], 11.3%; in assay [3], -10.4%; in assay [4], -21.6%; in assay [5], 19.5%; in assay [6] it was -5.05%.

For the compound `CCCCC/C=C1\CCC(CN2CCOCC2)C1=O` (stereo unspecified), the growth inhibition was 89.5% (active) in assay [1]; 90.7% (active) in assay [2]; 91.9% (active) in assay [3]; 90.1% (active) in assay [4]; 90.3% (active) in assay [5]; 89% (active) in assay [6].

On to `CCC(C#N)(c1ccccc1)N(CCc1ccccc1)C(=O)c1ccccc1` (stereo unspecified), for which the growth inhibition in assay [1] is -5.8%; in assay [2] it was -0.5%; in assay [3], -12.9%; in assay [4], -20.9%; in assay [5], -13.2%; in assay [6], -22.1%.

Regarding `C[C@@H](O)CO`, the growth inhibition is 17.8% in assay [1]; -16% in assay [2]; 1.7% in assay [3]; 3.75% in assay [4]; -3.55% in assay [5]; 13.2% in assay [6].

Turning to `O=S1(=O)CC(O)C(Br)C1` (stereo unspecified), the growth inhibition in assay [1] is -6.7%; in assay [2] it was 24.1%; in assay [3], 10.1%; in assay [4], 4.85%; in assay [5] it was 2.35%; in assay [6], -10.8%.
